Laboratory results taken from PubChem BioAssay (NCI).
About 83,000 compounds went through this panel and 20% of them were active in at least one assay; those are over-represented in the sample as a whole.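 Activity criterion: percent growth below 10, measured after cells in 96-well plates were exposed to a single compound concentration for 48 hours.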 Active and inactive are the calls of the source.

Assays:
Test in all cases: NCI-60 one-dose screen, 48 h (100 = growth as untreated, 0 = no growth, -100 = all killed)
Conditions in all cases: 10 µM unless noted
NCI-H23 lung = tested on: NCI-H23 lung
NCI-H226 lung = tested on: NCI-H226 lung
NCI-H322M lung = tested on: NCI-H322M lung
HOP-62 NSCLC = tested on: HOP-62 NSCLC
NCI-H460 lung = tested on: NCI-H460 lung
HOP-92 NSCLC = tested on: HOP-92 NSCLC
A549/ATCC NSCLC = tested on: A549/ATCC NSCLC
786-0 renal = tested on: 786-0 renal
COLO 205 colon = tested on: COLO 205 colon
NCI-H522 lung = tested on: NCI-H522 lung

Measured: growth

CCCCCC(/C=N\NC(=S)N/N=C/C(=C/c1ccccc1)CCCCC)=C\c1ccccc1
inactive: NCI-H23 lung 70.6% | NCI-H226 lung 89.8% | NCI-H322M lung 61.3% | HOP-62 NSCLC 72.7% | NCI-H460 lung 57.8% | HOP-92 NSCLC 15.8% | A549/ATCC NSCLC 74.8% | 786-0 renal 79.9% | COLO 205 colon 97.2%

O=C(N/N=C/c1ccc(Cl)cc1)c1[nH]c2ccc(Cl)cc2c1-c1ccccc1
active: NCI-H460 lung 4.43% | HOP-92 NSCLC -7.26% | COLO 205 colon -72.4%
inactive: NCI-H23 lung 42.1% | NCI-H226 lung 10.9% | NCI-H322M lung 37.6% | HOP-62 NSCLC 23.9% | A549/ATCC NSCLC 42.9% | 786-0 renal 22.1%

CCOC(=O)c1cc2c(n1Cc1cc(OC)c(OC)c(OC)c1)-c1nc(N)sc1CCC2
inactive: NCI-H23 lung 62.9% | NCI-H226 lung 73.4% | NCI-H322M lung 81.7% | HOP-62 NSCLC 44.3% | NCI-H460 lung 31.9% | HOP-92 NSCLC 42% | A549/ATCC NSCLC 28% | 786-0 renal 36.8% | COLO 205 colon 40.3%

O=C(Nc1ccccc1O)c1ccc(CNC(=O)c2sccc2Nc2ccnc(C(F)(F)F)c2)cc1
inactive: NCI-H23 lung 51.7% | NCI-H226 lung 54.8% | NCI-H322M lung 51% | HOP-62 NSCLC 65.6% | NCI-H460 lung 42% | HOP-92 NSCLC 20.9% | 786-0 renal 60.4% | COLO 205 colon 73.3%
active: NCI-H522 lung 7.48%

C#CCNC(=O)[C@H](CC)[C@H]1CC[C@H](C)[C@H]([C@@H](C)[C@H](O)[C@H](C)C(=O)[C@H](CC)C2O[C@]3(C=CC(=O)[C@]4(CC[C@@](C)([C@H]5CC[C@](O)(CC)[C@H](C)O5)O4)O3)[C@H](C)C[C@@H]2C)O1 (stereo not given in full)
inactive: NCI-H23 lung 42.4% | NCI-H226 lung 57.7% | NCI-H322M lung 53.8% | HOP-62 NSCLC 61.8% | NCI-H460 lung 35.5% | HOP-92 NSCLC 13.2% | A549/ATCC NSCLC 44% | 786-0 renal 70.5% | COLO 205 colon 10.8%

CC(C)(Sc1cc(C(C)(C)C)c(OC(=O)CCCC(=O)O)c(C(C)(C)C)c1)Sc1cc(C(C)(C)C)c(OC(=O)CCCC(=O)O)c(C(C)(C)C)c1
inactive: NCI-H23 lung 29.5% | NCI-H226 lung 64.8% | NCI-H322M lung 49.5% | HOP-62 NSCLC 38% | HOP-92 NSCLC 73% | A549/ATCC NSCLC 21.4% | 786-0 renal 49.7% | COLO 205 colon 58.4%
active: NCI-H460 lung 9.34%

CC(C)c1ccc(Cc2cnc(NC(=O)c3cc(Br)cs3)s2)cc1
inactive: NCI-H23 lung 47.6% | NCI-H226 lung 24.5% | NCI-H322M lung 45.6% | HOP-62 NSCLC 35.8% | NCI-H460 lung 13.6% | HOP-92 NSCLC 35.7% | A549/ATCC NSCLC 31.4% | 786-0 renal 31.3% | COLO 205 colon 15.4%

O=c1c2cccc3c(N4CCCC4)ccc(c32)c2nc3ccccc3n12
inactive: NCI-H23 lung 68.2% | NCI-H226 lung 55.3% | NCI-H322M lung 95.1% | HOP-62 NSCLC 66.1% | NCI-H460 lung 16.1% | HOP-92 NSCLC 40.7% | A549/ATCC NSCLC 35.6% | 786-0 renal 88.3% | COLO 205 colon 63.6%

O=C1c2ccccc2-c2c1c1c(=O)[nH]c3ccccc3c1n2Cc1ccccc1
inactive: NCI-H23 lung 63.1% | NCI-H226 lung 29.5% | NCI-H322M lung 58.4% | HOP-62 NSCLC 75.8% | NCI-H460 lung 58.9% | HOP-92 NSCLC 56.4% | A549/ATCC NSCLC 44.9% | 786-0 renal 39.7% | COLO 205 colon 73.8%

O=C(/C=C(/C=C/c1ccc2[nH]ccc2c1)OB(F)F)/C=C/c1ccc2[nH]ccc2c1
active: NCI-H23 lung -26.6% | NCI-H226 lung -59.5% | HOP-62 NSCLC -16.5% | NCI-H460 lung 0.421% | HOP-92 NSCLC 4.49% | A549/ATCC NSCLC -53.6% | 786-0 renal -57.1% | COLO 205 colon -38.4%
inactive: NCI-H322M lung 27.5%

NC(=O)c1ccc(-c2c3ccccc3cc3c2ccc2ccccc23)cc1
inactive: NCI-H23 lung 70.7% | NCI-H226 lung 65.6% | NCI-H322M lung 80.1% | HOP-62 NSCLC 65.7% | NCI-H460 lung 29.9% | HOP-92 NSCLC 76.4% | 786-0 renal 52.4% | COLO 205 colon 52.5%

N#Cc1c(-c2ccccc2)cc(-c2ccc(Nc3nc(Nc4ccc(Cl)cc4)nc(Nc4ccc(Cl)cc4)n3)cc2)nc1N
active: NCI-H226 lung -23.4% | HOP-92 NSCLC -72.5% | COLO 205 colon -25.3%
inactive: NCI-H23 lung 39.2% | NCI-H322M lung 87% | HOP-62 NSCLC 99% | NCI-H460 lung 48.2% | A549/ATCC NSCLC 28.8% | 786-0 renal 46.7%

N#Cc1nc(-c2ccccc2)oc1S(=O)(=O)N1CCN(c2ccccc2)CC1
inactive: NCI-H23 lung 74.9% | NCI-H226 lung 87.2% | NCI-H322M lung 95.6% | HOP-62 NSCLC 104% | NCI-H460 lung 97.8% | HOP-92 NSCLC 116% | A549/ATCC NSCLC 99.9% | 786-0 renal 99.8% | COLO 205 colon 122%

CCOC(=O)c1nn(-c2ccc(S(N)(=O)=O)cc2)c2nc(C)cc(=O)n12
inactive: NCI-H23 lung 98.5% | NCI-H226 lung 104% | NCI-H322M lung 102% | HOP-62 NSCLC 102% | NCI-H460 lung 109% | HOP-92 NSCLC 95% | A549/ATCC NSCLC 102% | 786-0 renal 96.5% | COLO 205 colon 114%

COc1ccc(/C=C(\C#N)n2nnc3cc(Cl)ccc32)cc1
active: NCI-H23 lung 8.62% | NCI-H322M lung 6.1% | NCI-H460 lung 1.99% | HOP-92 NSCLC -2.3% | 786-0 renal -16.7% | COLO 205 colon -13.2%
inactive: NCI-H226 lung 12.8% | HOP-62 NSCLC 40.8% | A549/ATCC NSCLC 14.4%

Fc1cccc(Oc2ccc(Nc3ncnc4ccc(OCCCN5CCOCC5)cc34)cc2Cl)c1
inactive: NCI-H23 lung 73.5% | NCI-H226 lung 88.1% | NCI-H322M lung 37.7% | HOP-62 NSCLC 82.5% | NCI-H460 lung 42.5% | HOP-92 NSCLC 54.3% | A549/ATCC NSCLC 48.3% | 786-0 renal 51.9% | COLO 205 colon 79.4%

O=C(Nc1ccc(Oc2cccc(F)c2)c(Cl)c1)c1cccnc1
inactive: NCI-H23 lung 44.9% | NCI-H226 lung 56.9% | NCI-H322M lung 50.8% | HOP-62 NSCLC 34% | NCI-H460 lung 24.7% | HOP-92 NSCLC 63.4% | A549/ATCC NSCLC 35.5% | 786-0 renal 40.9% | COLO 205 colon 22.7%

CC1=C([Se]CC(OC(=O)CC[Se]c2ccccc2)C(=O)NC(C)(C)C)C(=O)c2ccccc2C1=O (stereo not given)
active: NCI-H23 lung -45.6% | NCI-H226 lung -49.4% | NCI-H322M lung -51.9% | HOP-62 NSCLC -36.1% | NCI-H460 lung -49.2% | HOP-92 NSCLC -74.5% | A549/ATCC NSCLC -1.39% | 786-0 renal -90.2% | COLO 205 colon -90.1%

Cn1c(I)c(C#CCO[Si](C)(C)C(C)(C)C)c(=O)[nH]c1=O
inactive: NCI-H23 lung 96.4% | NCI-H226 lung 108% | NCI-H322M lung 95.5% | HOP-62 NSCLC 96.9% | NCI-H460 lung 106% | HOP-92 NSCLC 59.4% | A549/ATCC NSCLC 107% | 786-0 renal 99% | COLO 205 colon 82.7%

O=C(CN1CCOCC1)Nc1nc(-c2cc3ccccc3oc2=O)cs1
inactive: NCI-H23 lung 111% | NCI-H226 lung 88.2% | NCI-H322M lung 100% | HOP-62 NSCLC 96.9% | NCI-H460 lung 103% | HOP-92 NSCLC 90.7% | A549/ATCC NSCLC 105% | 786-0 renal 103% | COLO 205 colon 120%

COc1ccc(C/C(C)=C(/c2ccc(OCCN(C)C)cc2)c2ccc(OC(=O)NCc3ccccc3)cc2)cc1
inactive: NCI-H23 lung 83.1% | NCI-H226 lung 97.7% | NCI-H322M lung 80.8% | HOP-62 NSCLC 83.3% | NCI-H460 lung 22.9% | HOP-92 NSCLC 38.2% | A549/ATCC NSCLC 55% | 786-0 renal 61.1% | COLO 205 colon 20.4%

O=C(CSc1nnc(-c2cnccn2)n1-c1ccccc1)c1ccc(Cl)cc1
inactive: NCI-H23 lung 108% | NCI-H226 lung 104% | NCI-H322M lung 95.5% | HOP-62 NSCLC 97.7% | NCI-H460 lung 103% | HOP-92 NSCLC 81.4% | A549/ATCC NSCLC 91.7% | 786-0 renal 95.1% | COLO 205 colon 99.6%

COc1ccc(Cc2cnc(NC(=O)c3cc(C)oc3C)s2)cc1
inactive: NCI-H23 lung 59.5% | NCI-H226 lung 70.7% | NCI-H322M lung 51.9% | HOP-62 NSCLC 53% | NCI-H460 lung 16.6% | HOP-92 NSCLC 49.9% | A549/ATCC NSCLC 38.1% | 786-0 renal 43.4% | COLO 205 colon 42.9%

COc1ccc2c(c1)CC[C@H](O)/C2=C/c1cc(OC)c(OC)c(OC)c1
inactive: NCI-H23 lung 30.3% | NCI-H226 lung 40.8% | NCI-H322M lung 60.5% | HOP-62 NSCLC 34.9% | A549/ATCC NSCLC 13.7% | 786-0 renal 16.1%
active: NCI-H460 lung 4.68% | HOP-92 NSCLC 5.25% | COLO 205 colon -48.8%

Cc1ccc2c(n1)C(=O)C(Br)=C(CC(C)C)C2=O
inactive: NCI-H23 lung 98.6% | NCI-H226 lung 97.2% | NCI-H322M lung 96.5% | HOP-62 NSCLC 97.1% | NCI-H460 lung 105% | HOP-92 NSCLC 80.4% | A549/ATCC NSCLC 90.8% | 786-0 renal 96.3% | COLO 205 colon 78.5%

CC(=O)N1N=C(c2ccc(C(F)(F)F)c(F)c2)CC1c1[nH]c(C)c(C(=O)NCC(F)(F)F)c1C (stereo not given)
inactive: NCI-H23 lung 78.8% | NCI-H226 lung 56.3% | NCI-H322M lung 74.6% | HOP-62 NSCLC 64.9% | NCI-H460 lung 52.1% | HOP-92 NSCLC 52.4% | A549/ATCC NSCLC 55.8% | 786-0 renal 13.1% | COLO 205 colon 112%

COc1cc2cc(NCc3cccc(Cl)c3)nc(C)c2cc1OC
inactive: NCI-H23 lung 22.6% | NCI-H226 lung 35.8% | NCI-H322M lung 37.4% | HOP-62 NSCLC 51.4% | NCI-H460 lung 22.7% | HOP-92 NSCLC 57.8% | A549/ATCC NSCLC 41.3% | 786-0 renal 39.9% | COLO 205 colon 31.6%

O=[N+]([O-])c1ccc(O)cc1Br
inactive: NCI-H23 lung 95.1% | NCI-H226 lung 93.2% | NCI-H322M lung 105% | HOP-62 NSCLC 92.4% | NCI-H460 lung 104% | HOP-92 NSCLC 44.8% | A549/ATCC NSCLC 103% | 786-0 renal 99.8% | COLO 205 colon 108%

CCC(=O)Oc1ccc(-c2ccccc2)cc1Br
inactive: NCI-H23 lung 101% | NCI-H226 lung 96.1% | NCI-H322M lung 111% | HOP-62 NSCLC 104% | NCI-H460 lung 98.8% | HOP-92 NSCLC 87.7% | A549/ATCC NSCLC 105% | 786-0 renal 105% | COLO 205 colon 109%
